From the supplement of paper PMC6522484
± gives the standard deviation of the averaged measurements.

system: DLD1; assay: cell viability (CellTiter-Glo) relative to plate median (fraction of plate median); higher = more viable cells; conditions: 5 µM; treatment time 24 h; reporter: 7TFP
Method in brief: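 After seeding in 384-well plates, colorectal cancer cell lines carrying stable lentiviral TCF/Wnt firefly luciferase reporters (7TFP or TCF4/Wnt) were left 24 h. Library compounds were then added at a final 5 µM for 24 h. A Tecan F500 reader measured firefly luciferase or CellTiterGlo luminescence on parallel plates, with each well normalised to the plate median by webcellHTS2 (additive, no log transformation), and two independent replicates averaged.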

SMILES | cell viability
CCOc1ccc2nc(S(N)(=O)=O)sc2c1 | 0.972 ± 0.054
C=CCCCCCCCCC(=O)O | 1.03 ± 0.072
C[C@H](N)[C@H](O)c1cccc(O)c1 | 0.955 ± 0.052
CC(=O)O[C@H]1C[C@@]2(C)[C@H](c3ccoc3)OC(=O)[C@H]3O[C@]32[C@@]2(C)C1[C@]1(C)C(C[C@H]2OC(C)=O)C(C)(C)[C@H](OC(C)=O)C[C@@H]1OC(C)=O (stereo partly drawn) [11alpha-ACETOXYKHIVORIN] | 0.973 ± 0.014
COc1cc(O)c2c(c1)C(=O)c1cc3c(c(OC)c1C2=O)[C@@H]1CCO[C@@H]1O3 [Aversin] | 1.24 ± 0.17
C[C@H]1O[C@H](O[C@H]2[C@H](O)[C@@H](O)[C@@H](O[C@H]3[C@H](O)[C@@H](O)C(O)O[C@@H]3CO)O[C@@H]2CO)[C@H](O)[C@@H](O)[C@@H]1N[C@H]1C=C(CO)[C@@H](O)[C@H](O)[C@H]1O (stereo not given in full) | 1.01 ± 0.034
COC(=O)c1c(C)cc(OC)cc1O | 0.99 ± 0.071
Nc1[nH]cnc2ncnc1-2 | 1.2
CC(C(=O)O)c1ccc(C(=O)c2cccs2)cc1 (stereo not given) | 1.01 ± 0.021
CCOc1ccc(C(=O)c2ccc(OC)c(O)c2O)cc1 | 1.01 ± 0.052
CN1C(=O)CC[C@H]1c1cccnc1 | 1.03 ± 0.035
CC1=C(/C=C/C(C)=C/C=C/C(C)=C/C=C/C=C(C)/C=C/C=C(C)/C=C/C(=O)[C@]2(C)C[C@@H](O)CC2(C)C)C(C)(C)C[C@H](O)C1 | 0.98 ± 0.057
C[C@@H]1NC(=O)[C@H](Cc2ccccc2)NC1=O [cyclo(alanylphenylalanyl)] | 1 ± 0.053
CC(C(=O)O)c1cccc(C(=O)c2ccccc2)c1 (stereo not given) | 1.14 ± 0.13
O=C(O)CN(CCN(CC(=O)O)CC(=O)O)CC(=O)O.[Na+].[Na+].[Na+] | 0.914 ± 0.021
